Source: PubChem BioAssay
Active and inactive are the calls of the source. Unless noted, the rule behind the calls is not given here.

Assays:
[1] = anti-His antibody binders, primary screen, artefact control for SMM control protein annotation, biochemical, small-molecule microarray, 635 nm fluorescence (AID 1128); conditions: anti-His Alexa647 antibody binding, higher = more signal;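 note: score merges feature fluorescence with signal-to-noise for each printed compound spot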
[2] = tested on: Human papillomavirus type 1a E7 protein (residues 1-88); test: HPV1a E7 small-molecule binders, primary screen, biochemical, small-molecule microarray, residues 1-88, 635 nm (AID 1129); conditions: small-molecule microarray binding, fluorescence 635 nm; higher = more signal
[3] = molecular target: Focal adhesion kinase 1 (Homo sapiens) (UniProt Q05397); test: small-molecule microarray binders of FAK, primary screen, biochemical, 635/667 nm fluorescence, BSA, DTT (AID 1130); conditions: PTK2 binding, 635 nm fluorescence, higher = more signal;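 note: composite of spot emission at 667 nm and signal to noise over triplicate slides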
Sequence of Focal adhesion kinase 1 (Homo sapiens) (Q05397 whole entry, looked up): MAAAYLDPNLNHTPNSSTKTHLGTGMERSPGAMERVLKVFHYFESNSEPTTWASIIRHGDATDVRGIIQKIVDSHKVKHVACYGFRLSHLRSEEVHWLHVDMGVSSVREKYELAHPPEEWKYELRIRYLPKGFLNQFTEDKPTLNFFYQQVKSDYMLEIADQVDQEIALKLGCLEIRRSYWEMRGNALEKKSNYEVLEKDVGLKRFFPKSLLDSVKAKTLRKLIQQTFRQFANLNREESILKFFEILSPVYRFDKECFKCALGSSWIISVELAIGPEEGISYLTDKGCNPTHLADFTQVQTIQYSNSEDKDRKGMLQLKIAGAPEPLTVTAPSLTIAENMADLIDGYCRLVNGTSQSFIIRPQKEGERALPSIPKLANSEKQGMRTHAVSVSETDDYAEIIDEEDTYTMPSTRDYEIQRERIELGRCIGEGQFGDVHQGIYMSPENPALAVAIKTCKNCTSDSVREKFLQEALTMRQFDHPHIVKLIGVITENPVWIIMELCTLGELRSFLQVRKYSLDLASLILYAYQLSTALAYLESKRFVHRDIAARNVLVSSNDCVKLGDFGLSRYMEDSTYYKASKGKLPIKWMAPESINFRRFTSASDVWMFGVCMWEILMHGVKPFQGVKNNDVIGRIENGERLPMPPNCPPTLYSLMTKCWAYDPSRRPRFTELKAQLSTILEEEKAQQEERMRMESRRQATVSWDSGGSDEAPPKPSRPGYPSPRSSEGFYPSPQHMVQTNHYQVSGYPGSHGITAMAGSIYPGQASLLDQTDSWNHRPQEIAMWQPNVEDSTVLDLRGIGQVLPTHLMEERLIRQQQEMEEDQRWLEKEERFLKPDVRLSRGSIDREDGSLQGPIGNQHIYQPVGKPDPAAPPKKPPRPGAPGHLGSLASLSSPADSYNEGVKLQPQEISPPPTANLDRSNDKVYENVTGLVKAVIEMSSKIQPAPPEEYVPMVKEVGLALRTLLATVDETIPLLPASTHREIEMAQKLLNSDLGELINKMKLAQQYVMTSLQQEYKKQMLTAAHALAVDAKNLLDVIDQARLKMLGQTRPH

[4] = tested on: Fibrinogen (Alexa647-labelled); test: fibrinogen binders on compound microarrays, profiling panel, artefact control for SMM control-protein annotation, biochemical, small-molecule microarray, 635/667 nm fluorescence (AID 1131); conditions: fibrinogen-A647 binding fluorescence, higher = more signal;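 note: z-score merges 667 nm fluorescence with per-spot signal-to-noise over triplicate slides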
[5] = molecular target: Follistatin (Homo sapiens) (UniProt P19883); test: follistatin binders on small-molecule microarrays, primary screen, biochemical, small-molecule microarray, 635/667 nm fluorescence (AID 1132); conditions: FST binding, 635 nm fluorescence, higher = more signal
Sequence of Follistatin (Homo sapiens) (P19883 whole entry, looked up): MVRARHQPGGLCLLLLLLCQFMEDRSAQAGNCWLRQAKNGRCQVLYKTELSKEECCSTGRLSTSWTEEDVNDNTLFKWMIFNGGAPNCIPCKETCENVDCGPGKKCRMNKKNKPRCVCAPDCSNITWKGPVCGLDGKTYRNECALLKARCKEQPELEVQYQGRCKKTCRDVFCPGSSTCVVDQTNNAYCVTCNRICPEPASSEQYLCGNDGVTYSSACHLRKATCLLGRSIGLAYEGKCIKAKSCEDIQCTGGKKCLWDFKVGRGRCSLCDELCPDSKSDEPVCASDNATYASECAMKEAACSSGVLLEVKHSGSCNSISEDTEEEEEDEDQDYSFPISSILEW

[6] = molecular target: Fibroblast growth factor 2 (Homo sapiens) (UniProt P09038); test: FGF2 binders on small-molecule microarrays, primary screen, biochemical, small-molecule microarray, 635/667 nm fluorescence (AID 1133); conditions: small-molecule microarray binding, FGF2, fluorescence 635/667; higher = more signal
Sequence of Fibroblast growth factor 2 (Homo sapiens) (P09038 whole entry, looked up): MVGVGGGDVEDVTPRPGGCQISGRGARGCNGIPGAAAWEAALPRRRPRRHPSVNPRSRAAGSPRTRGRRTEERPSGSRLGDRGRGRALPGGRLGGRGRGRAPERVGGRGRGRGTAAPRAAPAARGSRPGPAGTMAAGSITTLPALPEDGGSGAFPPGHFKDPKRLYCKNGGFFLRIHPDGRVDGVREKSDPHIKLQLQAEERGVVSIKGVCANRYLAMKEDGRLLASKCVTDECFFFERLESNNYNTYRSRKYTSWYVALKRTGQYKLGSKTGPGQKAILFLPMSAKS

[7] = mitochondrial membrane potential change in A549 cells, profiling panel, cell-based, JC-1 fluorescence, basal, 24 h, 100 nL (AID 1138); conditions: higher = more signal;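 note: A549 lung adenocarcinoma cells under basal conditions with no added stimulus; test concentration not given here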
Lefty1 = Lefty1 binders on small-molecule microarrays, primary screen, biochemical, small-molecule microarray, 635/667 nm fluorescence (AID 1139); conditions: small-molecule microarray binding, fluorescence 635/667; higher = more signal
[8] = tested on: wheat germ agglutinin (Triticum aestivum), Alexa647-labelled; test: wheat germ agglutinin binders on compound microarrays, profiling panel, artefact control for SMM control-protein annotation, biochemical, small-molecule microarray, 635/667 nm fluorescence (AID 1140); conditions: WGA-A647 binding, 635 nm fluorescence, higher = more signal;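 note: score merges 667 nm feature emission with signal to noise over triplicate slides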
[9] = molecular target: Luciferin 4-monooxygenase (Photinus pyralis) (UniProt P08659); test: firefly luciferase enzyme inhibitors, primary screen, biochemical, luminescence, purified enzyme, 2006 set (AID 1141); conditions: SteadyGlo luminescence, 30 min, higher = more signal, called active from +8 up or from −8 down;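 note: cell-free assay with purified firefly luciferase at 100 ng per well in PBS; test concentration not given here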
Sequence of Luciferin 4-monooxygenase (Photinus pyralis) (P08659 whole entry, looked up): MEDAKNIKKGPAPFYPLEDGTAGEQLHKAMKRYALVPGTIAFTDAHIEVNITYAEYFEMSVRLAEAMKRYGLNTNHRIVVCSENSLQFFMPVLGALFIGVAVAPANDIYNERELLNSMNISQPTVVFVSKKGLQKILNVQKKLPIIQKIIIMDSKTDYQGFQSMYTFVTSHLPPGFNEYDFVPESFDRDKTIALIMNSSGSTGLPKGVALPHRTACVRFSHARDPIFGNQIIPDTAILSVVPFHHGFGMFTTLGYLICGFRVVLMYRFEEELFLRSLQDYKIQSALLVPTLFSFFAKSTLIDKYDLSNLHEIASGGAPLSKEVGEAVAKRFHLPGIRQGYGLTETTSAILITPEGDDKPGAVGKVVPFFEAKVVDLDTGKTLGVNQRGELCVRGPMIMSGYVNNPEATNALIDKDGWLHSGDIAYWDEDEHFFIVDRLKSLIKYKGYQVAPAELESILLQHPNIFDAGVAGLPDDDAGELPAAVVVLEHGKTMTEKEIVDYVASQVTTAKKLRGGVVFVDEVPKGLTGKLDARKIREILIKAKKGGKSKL

[10] = tested on: Wnt5a (protein binding on small-molecule microarray); test: Wnt5a binders on small-molecule microarray, primary screen, biophysical, 635/667 nm fluorescence (AID 1142); conditions: 635 nm fluorescence, higher = more signal;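 note: fluorescence read at 667 nm with signal to noise per printed feature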
[11] = cell viability in Huh7 cells, primary screen, cytotoxicity control for HCV replication inhibitor project, CellTiter-Glo luminescence, basal, 48 h (AID 1143); conditions: Huh7 HCV replicon, higher = more signal, called active from +8 up or from −8 down;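 note: Huh7 hepatoma cells carrying a hepatitis C replication reporter with no stimulus; test concentration not given here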
[12] = P. aeruginosa biofilm formation inhibitors, primary screen, PAO1 strain, BacTiter-Glo luminescence, LB-PBS (AID 1144); conditions: 12 h, higher = more signal
[13] = CREB reporter modulators without forskolin, primary screen, cell-based, PC12, CRE-LacZ reporter, unstimulated (AID 1145); conditions: no forskolin, luminescence, 4.5 h, higher = more signal, called active from +8 up or from −8 down
[14] = CREB reporter modulators under forskolin, primary screen, cell-based, PC12, CRE-LacZ reporter, forskolin-stimulated (AID 1146); conditions: luminescence, 4.5 h, higher = more signal, called active from +8 up or from −8 down;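 note: PC12 cells with 6xCRE LacZ reporter stimulated by forskolin 10 µM; beta-galactosidase reporter signal reflecting CREB driven transcription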
[15] = molecular target: Streptavidin (Streptomyces avidinii) (UniProt P22629); test: streptavidin binders on small-molecule microarray, primary screen, artefact control for SMM compound annotation, biophysical, 635/667 nm fluorescence (AID 1147); conditions: streptavidin binding, higher = more signal;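 note: signal reflects streptavidin binding to arrayed compounds as a control protein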
Sequence of Streptavidin (Streptomyces avidinii) (P22629 whole entry, looked up): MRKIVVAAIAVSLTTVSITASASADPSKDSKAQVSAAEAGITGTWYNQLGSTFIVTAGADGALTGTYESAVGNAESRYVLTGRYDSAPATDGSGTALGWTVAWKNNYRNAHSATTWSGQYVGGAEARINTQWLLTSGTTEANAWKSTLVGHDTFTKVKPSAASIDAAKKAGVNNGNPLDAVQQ

[16] = small-molecule binders of probe aInhba, primary screen, biochemical, small-molecule microarray, 635/667 nm fluorescence (AID 1148); conditions: higher = more signal;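 note: score merges 667nm spot fluorescence with signal-to-noise for antibody binding to printed compounds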
Torsin-1A (Homo sapiens) [17] = molecular target: Torsin-1A (Homo sapiens) (UniProt O14656); test: torsin A binders from cell lysate, primary screen, small-molecule microarray, wild-type, 635/667 nm (AID 1149); conditions: COS7 hTOR1A-WT lysate, 635 nm fluorescence, higher = more signal
Sequence of Torsin-1A (Homo sapiens) (O14656 whole entry, looked up): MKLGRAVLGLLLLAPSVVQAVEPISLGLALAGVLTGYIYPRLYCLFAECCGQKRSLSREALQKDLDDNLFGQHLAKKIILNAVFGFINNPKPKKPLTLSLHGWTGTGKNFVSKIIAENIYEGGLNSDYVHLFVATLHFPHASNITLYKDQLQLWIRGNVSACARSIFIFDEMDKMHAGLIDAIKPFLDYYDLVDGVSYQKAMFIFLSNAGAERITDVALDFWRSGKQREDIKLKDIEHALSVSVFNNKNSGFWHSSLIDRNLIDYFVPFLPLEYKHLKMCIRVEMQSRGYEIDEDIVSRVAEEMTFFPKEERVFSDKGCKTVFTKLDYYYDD

Torsin-1A (Homo sapiens) [18] = molecular target: Torsin-1A (Homo sapiens) (UniProt O14656); test: small-molecule binders of mutant TOR1A in lysate, primary screen, cell lysate, small-molecule microarray, COS7 lysate, 635/667 nm fluorescence (AID 1150); conditions: COS7 hTOR1A mutant lysate, 635 nm fluorescence, higher = more signal;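 note: score pools 667 nm emission and signal to noise measuring lysate protein binding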
[19] = tested on: Sonic hedgehog protein (Shh); test: small-molecule binders of Shh protein, primary screen, biochemical, small-molecule microarray, 635/667 nm fluorescence (AID 1151); conditions: small-molecule microarray binding, 635 nm fluorescence; higher = more signal;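 note: Shh protein binding to compounds spotted on small-molecule microarray slides; score combines spot fluorescence intensity with signal-to-noise across triplicate slides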

COc1ccc([Si](C)(C)[C@H]2[C@H](CC(=O)N(CCO)Cc3ccccc3)O[C@@]3(C(=O)N(Cc4cccc(N5CCOC5=O)c4)c4ccccc43)[C@@H]2C)cc1
composite z-score [1]: 1.65 | composite z-score [2]: 0.922 | composite z-score [3]: 0.647 | composite z-score [4]: 0.206 | composite z-score [5]: 1.06 | composite z-score [6]: 0.494 | z-score [7]: -0.791 | composite z-score (Lefty1): 0.857 | composite z-score [8]: 0.321 | z-score [9]: 0.271 (inactive) | composite z-score [10]: -0.031 | z-score [11]: -4.86 (inactive) | z-score [12]: -0.388 (inactive) | z-score [13]: 1.27 (inactive) | z-score [14]: -0.863 (inactive) | composite z-score [15]: 0.0212 | composite z-score [16]: -0.0523 | composite z-score (Torsin-1A (Homo sapiens) [17]): 0.898 | composite z-score (Torsin-1A (Homo sapiens) [18]): 0.931 | composite z-score [19]: 1.22

C=CCOC(=O)[C@H]1[C@@H]2C(=O)O[C@@H](c3ccccc3)[C@@H](c3ccccc3)N2[C@@H](c2ccc(OCCOC(=O)[C@@H]3C[C@@H]4C(=O)N5CCC[C@H]5C(=O)N4[C@@H]3c3ccc(O)cc3)cc2)[C@]12C(=O)Nc1ccc(I)cc12
composite z-score [1]: 0.796 | composite z-score [2]: 0.246 | composite z-score [3]: 0.0398 | composite z-score [4]: 0.664 | composite z-score [5]: 1.36 | composite z-score [6]: 1.16 | z-score [7]: -1.28 | composite z-score (Lefty1): 0.698 | composite z-score [8]: 0.671 | z-score [9]: -0.873 (inactive) | composite z-score [10]: 0.269 | z-score [11]: -0.648 (inactive) | z-score [12]: -0.42 (inactive) | z-score [13]: 0.423 (inactive) | z-score [14]: 0.016 (inactive) | composite z-score [15]: 0.107 | composite z-score [16]: 0.177 | composite z-score (Torsin-1A (Homo sapiens) [17]): 0.655 | composite z-score (Torsin-1A (Homo sapiens) [18]): 0.504 | composite z-score [19]: 1.72

COc1ccc(C#Cc2ccc3c(c2)[C@]2(C(=O)N3)[C@H](c3ccc(O)cc3)N3[C@H](c4ccccc4)[C@H](c4ccccc4)OC(=O)[C@H]3[C@@H]2C(=O)O)cc1
composite z-score [1]: 2.03 | composite z-score [2]: 1.06 | composite z-score [3]: 0.324 | composite z-score [4]: 0.457 | composite z-score [5]: 0.127 | composite z-score [6]: -0.218 | z-score [7]: -2.05 | composite z-score (Lefty1): -0.211 | composite z-score [8]: -0.178 | z-score [9]: -1.37 (inactive) | composite z-score [10]: 0.136 | z-score [11]: -4.66 (inactive) | z-score [12]: -1.04 (inactive) | z-score [13]: 0.478 (inactive) | z-score [14]: -0.478 (inactive) | composite z-score [15]: 0.942 | composite z-score [16]: 0.11 | composite z-score (Torsin-1A (Homo sapiens) [17]): 0.0897 | composite z-score (Torsin-1A (Homo sapiens) [18]): 0.721 | composite z-score [19]: 0.248

COc1ccc([Si](C)(C)[C@H]2[C@H](CCO)O[C@@]3(C(=O)N(Cc4cccc(N5C(=O)COc6ccccc65)c4)c4ccccc43)[C@@H]2C)cc1
composite z-score [1]: 0.354 | composite z-score [2]: -0.0131 | composite z-score [3]: -0.0804 | composite z-score [4]: 0.0563 | composite z-score [5]: 0.196 | composite z-score [6]: -0.032 | z-score [7]: 1.17 | composite z-score (Lefty1): -0.236 | composite z-score [8]: 0.715 | z-score [9]: -1.17 (inactive) | composite z-score [10]: -0.285 | z-score [11]: -6.25 (inactive) | z-score [12]: -1.83 (inactive) | z-score [13]: 2.41 (inactive) | z-score [14]: -1.52 (inactive) | composite z-score [15]: 0.174 | composite z-score [16]: -0.128 | composite z-score (Torsin-1A (Homo sapiens) [17]): -0.451 | composite z-score (Torsin-1A (Homo sapiens) [18]): -0.298 | composite z-score [19]: 0.419
